High-throughput results as filed in PubChem.
Most compounds without a hit are left out; they make up all but 0.87% or so of the library.
RECQ1 inh: qHTS Assay for Inhibitors of RecQ-Like Dna Helicase 1 (RECQ1). ATP-dependent DNA helicase Q1 (Homo sapiens), P46063. RECQ1 DNA unwinding, red fluorescence kinetic read. Potency, µM (top dose mostly 57.3 µM), for inactives: at the top dose activity, negative = inhibition, usual class: inhibitors. hit rate 0.54% among 240,000;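 note: plate controls were vehicle for no effect and no enzyme for full effect; nearly all actives have a fitted effect of over 30% in size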
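RECQ1T1 50 nM; forked duplex (20 bp + 30-nt ss tails) 200 nM, ATP 2 mM final; pH 8.0, 2 mM MgCl2, 2.5 ug/ml poly(dI-dC); 15 min compound preincubation; discontinuous kinetic read over 2 h at RT.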
APE1 inh-1: qHTS Assay for Inhibitors of the Human Apurinic/apyrimidinic Endonuclease 1 (APE1) | DNA repair nuclease/redox regulator APEX1 (Homo sapiens), P27695 | recombinant APE1, TAMRA/BHQ-2 abasic DNA cleavage fluorescence | Potency, µM (doses to about 65.8 µM), for inactives: at the highest dose activity change, negative = inhibition, actives largely listed as inhibitors | hit rate 0.35% among 350,000 | AID 2517, 2012;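 note: plate controls were vehicle for no effect and reference inhibitor for full effect; nearly all actives have a fitted effect of over 55% in size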
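Activity was derived from the fluorescence gain between first and third kinetic reads (60 s intervals, ex 525/em 598 nm) after 50 nM THF-abasic TAMRA/BHQ-2 duplex was added to 0.75 nM APE1 preincubated 15 min with compound.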
BLM inh: qHTS Assay for Inhibitors of Bloom's syndrome helicase (BLM); hit rate 0.2% among 350,000; Potency, µM (top dose mostly 56.1 µM), without a hit: top-dose activity change, negative = inhibition, actives largely listed as inhibitors; RecQ-like DNA helicase BLM (Homo sapiens), P54132; recombinant BLM DNA unwinding, fluorescence dequenching;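 note: plate controls were vehicle for no effect and no enzyme for full effect; nearly all actives have a fitted effect of over 35% in size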
WRN helicase inh: qHTS for Inhibitors of WRN Helicase | AID 651768, 2012 | WRN helicase unwinding, fluorescent forked duplex, kinetic | Potency, µM (series often up to 114 µM), for inactives: top-dose activity change, negative = inhibition, actives largely listed as inhibitors | Bifunctional 3'-5' exonuclease/ATP-dependent helicase WRN (Homo sapiens), Q14191 | hit rate 0.46% among 360,000; note: nearly all actives have a fitted effect of over 55% in size
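Primary qHTS, 1536-well format. 20 nM WRN + compound, 15 min RT; start with 100 nM forked fluorophore/quencher duplex, 2 mM ATP (final); kinetic read ex 525/em 598 nm.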
FEN1 inh: qHTS Assay for the Inhibitors of Human Flap endonuclease 1 (FEN1); P39748; hit rate 0.35% among 390,000; Potency, µM (titrated, usually from 114 µM), without a hit: at the top dose activity change, negative = inhibition, most hits filed as inhibitors; Recombinant FEN1 flap cleavage, fluorescence, 15 min; note: nearly all actives have a fitted effect of over 65% in size
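Reaction started by adding substrate (50 nM final) to 10 nM enzyme after 15 min room-temperature compound preincubation. Reads at 0 and 15 min, with data normalized and fitted to a four-parameter Hill equation.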
APE1 dye cs: Counterscreen for APE1 Inhibitors: Fluorescent Dye Displacement Assay; Potency, µM (highest dose often 28.5 µM), without a hit: at the highest dose activity change, negative = inhibition, usual class: inhibitors; shares compounds with APE1 inh-1; hit rate 7% among 480; DNA fluorescent dye displacement counterscreen, fluorescence;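 note: loss of thiazole orange fluorescence as the dye is displaced from duplex DNA; 0% = ThO with dsDNA and no compound and -100% = ThO without dsDNA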
Endo IV inh: Counterscreen for APE1 Inhibitors: qHTS Assay for Inhibitors of Endonuclease IV. hit rate 4% among 560. shares compounds with APE1 inh-1. E. coli Endo IV, fluorogenic AP-site DNA cleavage. Potency, µM (top dose mostly 27.1 µM), inactives show top-dose activity change, negative = inhibition, most hits filed as inhibitors;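 note: plate controls were uninhibited enzyme wells for no effect and no enzyme buffer wells for full effect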
APE1 inh-2: Confirmation qHTS Assay for Inhibitors of the Human Apurinic/apyrimidinic Endonuclease 1 (APE1). shares compounds with APE1 inh-1. purified APE1, fluorogenic abasic-site DNA cleavage. Potency, µM (titrated, usually from 57.1 µM), for inactives: at the highest dose activity change, negative = inhibition, actives largely listed as inhibitors. hit rate 44% among 750; note: nearly all actives have a fitted effect of over 30% in size
APE1 FP inh: qHTS FP-Based Assay for Inhibitors of the Human Apurinic/apyrimidinic Endonuclease 1 (APE1); AID 2573, 2010; Potency, µM (doses to about 28.5 µM), for the others: top-dose activity, negative = inhibition, most hits filed as inhibitors; shares compounds with APE1 inh-1; APE1 binding to TAMRA-labelled double-stranded DNA, fluorescence polarization displacement; hit rate 7% among 480
* marks the source's active call; other numbers are inactive results; ? = inconclusive; . = no result shown; [ ] = dose if it differs, or a comment. Calls come from the whole dose curve; as a rule, active = well fitted curve in the direction sought with a large enough effect; inconclusive = small, poorly fitted or top-dose-only effect, or another doubt; inactive = no such curve, though single readings can be large; an effect the other way counts as inactive or inconclusive. Unless noted, % is set by controls: 0 for no effect and ±100 for the full control effect; potency is the fitted concentration of half-maximal effect.

SMILES	RECQ1 inh	APE1 inh-1	BLM inh	WRN helicase inh	FEN1 inh	APE1 dye cs	Endo IV inh	APE1 inh-2	APE1 FP inh
CC(N=Cc1cccc(O)c1O)c1ccccc1 (centres undefined)	22.4µM*	14.1µM*	-10.0%	31.6µM*	35.5µM*	5.4%	12.9%	-6.7%[24.4 µM]	-2.8%
O=[N+]([O-])c1ccc(Cl)c2c1C1C=CCC1C(c1ccccn1)N2 (centres undefined)	-16.8%	-11.2%	-28.2%	?	-10.2%	.	.	.	.
C=C1[C@@H]2CC[C@@H](C2)C1(C)C	.	-0.8%	.	.	.	.	.	.	.
Cc1cccc(CNC(=O)Cn2c(-c3cccs3)cc3ccccc32)c1	.	.	-1.4%	.	15.1%	.	.	.	.
C#CCOCCOCCOCCNc1nc(N2CCOCC2)nc(N2CCN(C(=O)CCCCCCCCCCNC(=O)Cn3cc(CCCCCN)nn3)CC2)n1	.	9.1%	.	5.3%	2.8%	.	.	.	.
O=C(O[C@@H]1OC2COC(=O)c3cc(O)c(O)c(O)c3-c3c(cc(O)c(O)c3O)C(=O)O[C@@H]([C@H]1O)[C@@H]2O)c1cc(O)c(O)c(O)c1	-28.5%	0.0708µM*	5.62µM*	?	0.708µM*	-6.8%	110.9%	0.0501µM*	?
O=C(Nc1ccc(Cl)cc1Cl)[C@@H]1CC=C[C@@H]2CCN(Cc3ccccc3)C(=O)[C@@H]21	.	.	.	.	0.3%	.	.	.	.
O=C1NCCc2c1[nH]c1ccccc21	-0.3%	-3.1%	-2.7%	-0.9%	6.9%	.	.	.	.
CC(C)CN(C(=O)COC(=O)c1ccc([N+](=O)[O-])s1)c1c(N)n(Cc2ccccc2)c(=O)[nH]c1=O	.	8.5%	.	3.0%	-19.4%	.	.	.	.
COc1ccc(OC)c(NC(=O)c2noc3c2CCCC3)c1	.	.	-2.6%	.	?	.	.	.	.
Clc1ccccc1-c1nc(NCc2cccs2)c2ccccc2n1	-26.4%	7.94µM*	-25.2%	.	.	?	-87.2%[57.1 µM]	15.8µM*	38.4%[57.1 µM]
O=C(CSc1nnnn1-c1ccccc1)NC(=O)NCc1ccco1	-22.7%	28.2µM*	-17.4%	-20.3%[11.6 µM]	-7.5%	?	3.7%	?	?
O=C(Nc1nc(-c2cccs2)c(-c2ccccc2)s1)c1ccco1	-4.5%	?	-20.6%	-6.7%	-20.7%	.	.	.	.
CCCCC1CCC(C(=O)N2CC(=O)Nc3ccc(Br)cc3C2c2ccc(F)cc2)CC1 (centres undefined)	.	.	-15.3%	.	-6.4%	.	.	.	.
COc1ccc(/C=C/C(=O)NC(=S)Nc2ccc(C(=O)O)cc2)cc1	0.9%	-11.5%	-18.3%	-24.2%	?	.	.	-12.6%	.
C/C=C\C=C/C(=O)Nc1cccc(C2=NOC3(C2)C[C@@H](C(N)=O)N(C(=O)/C=C/C=C\C)C3)c1 (some centres undefined)	22.4µM*	35.5µM*	10µM*	25.1µM*	50.1µM*	.	.	?	.
